The text below walks through data of ChEMBL document CHEMBL3988442, “University of Dundee, Small-Polar-MMV Screening Library” (2021).

Each structure is given as a SMILES string. For some assays here: Entries with a potency or affinity are not part of this list.

Design in all cases: scale not given: direction of the effect not stated beside the values
The target of experiment [1] is Protein translocase subunit SecA (Escherichia coli (strain K12)) (UniProt P10408). The experiment is described as follows: Assay to Identify E. coli SecA ATPase Inhibitors. The class given is functional. The note with it: 30 µM.
Sequence of Protein translocase subunit SecA (Escherichia coli (strain K12)) (P10408 whole entry): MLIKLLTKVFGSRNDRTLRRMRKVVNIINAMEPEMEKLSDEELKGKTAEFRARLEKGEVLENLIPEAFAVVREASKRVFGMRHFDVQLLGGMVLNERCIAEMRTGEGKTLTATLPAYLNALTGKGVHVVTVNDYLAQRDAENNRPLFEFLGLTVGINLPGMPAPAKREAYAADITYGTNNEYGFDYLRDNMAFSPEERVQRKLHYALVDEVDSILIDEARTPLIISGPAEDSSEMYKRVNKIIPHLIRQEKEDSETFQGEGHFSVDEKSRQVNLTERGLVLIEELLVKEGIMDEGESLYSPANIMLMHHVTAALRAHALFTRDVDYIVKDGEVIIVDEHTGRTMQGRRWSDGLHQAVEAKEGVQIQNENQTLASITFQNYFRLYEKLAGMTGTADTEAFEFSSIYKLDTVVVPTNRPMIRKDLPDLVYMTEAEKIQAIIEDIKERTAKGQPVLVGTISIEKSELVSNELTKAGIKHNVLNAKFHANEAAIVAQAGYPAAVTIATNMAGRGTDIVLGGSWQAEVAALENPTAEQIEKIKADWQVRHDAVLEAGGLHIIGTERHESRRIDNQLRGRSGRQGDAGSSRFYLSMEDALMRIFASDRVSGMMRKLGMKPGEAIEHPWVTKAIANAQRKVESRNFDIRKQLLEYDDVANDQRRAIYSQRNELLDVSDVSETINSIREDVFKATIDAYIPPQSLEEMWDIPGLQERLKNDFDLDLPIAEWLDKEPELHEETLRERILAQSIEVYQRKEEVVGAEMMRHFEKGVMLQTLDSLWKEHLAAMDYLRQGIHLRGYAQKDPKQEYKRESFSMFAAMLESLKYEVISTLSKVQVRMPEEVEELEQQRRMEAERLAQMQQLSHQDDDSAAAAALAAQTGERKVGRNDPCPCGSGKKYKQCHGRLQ
Experiment [2] concerns the target T1, Ubiquitin-activating enzyme e1, putative (Leishmania donovani (strain BPK282A1)) (UniProt E9BSI1).
T1 sequence (whole entry): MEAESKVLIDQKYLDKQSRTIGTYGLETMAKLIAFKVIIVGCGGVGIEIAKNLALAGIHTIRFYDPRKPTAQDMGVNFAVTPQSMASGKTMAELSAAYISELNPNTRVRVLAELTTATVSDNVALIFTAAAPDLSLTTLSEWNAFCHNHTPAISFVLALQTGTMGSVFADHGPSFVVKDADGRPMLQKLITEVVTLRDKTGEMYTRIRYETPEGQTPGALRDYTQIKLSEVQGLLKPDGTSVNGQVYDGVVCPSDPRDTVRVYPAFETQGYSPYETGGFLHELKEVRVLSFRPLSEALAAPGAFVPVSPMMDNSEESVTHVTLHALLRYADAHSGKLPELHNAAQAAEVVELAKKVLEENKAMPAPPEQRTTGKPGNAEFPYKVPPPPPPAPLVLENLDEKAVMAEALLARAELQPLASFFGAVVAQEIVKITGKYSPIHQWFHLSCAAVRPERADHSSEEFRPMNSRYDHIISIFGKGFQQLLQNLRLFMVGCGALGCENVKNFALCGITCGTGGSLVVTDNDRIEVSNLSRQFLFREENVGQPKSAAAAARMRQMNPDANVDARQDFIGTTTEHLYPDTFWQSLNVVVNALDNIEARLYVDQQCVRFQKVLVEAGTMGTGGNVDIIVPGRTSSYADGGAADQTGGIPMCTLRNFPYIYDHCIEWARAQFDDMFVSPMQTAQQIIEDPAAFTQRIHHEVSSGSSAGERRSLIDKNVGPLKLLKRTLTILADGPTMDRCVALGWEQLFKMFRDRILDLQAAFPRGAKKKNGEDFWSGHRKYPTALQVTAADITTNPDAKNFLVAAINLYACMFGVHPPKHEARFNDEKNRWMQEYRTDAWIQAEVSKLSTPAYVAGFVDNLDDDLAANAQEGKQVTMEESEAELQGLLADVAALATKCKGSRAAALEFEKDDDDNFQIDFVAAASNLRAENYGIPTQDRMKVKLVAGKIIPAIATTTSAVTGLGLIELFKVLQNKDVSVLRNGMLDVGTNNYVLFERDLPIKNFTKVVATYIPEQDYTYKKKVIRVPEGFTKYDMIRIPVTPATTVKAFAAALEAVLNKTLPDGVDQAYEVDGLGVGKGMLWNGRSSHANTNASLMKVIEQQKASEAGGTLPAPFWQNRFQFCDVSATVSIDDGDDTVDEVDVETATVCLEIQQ
The experiment is described as follows: Leishmania donovani Ubiquitin Activating Enzyme (LdE1). The class given is functional. The note with it: 30 µM.

Experiment [3] addresses AMP-activated protein kinase, AMPK (Homo sapiens) (UniProt P54646+O43741+P54619+Q9UGJ0+Q9Y478+Q13131+Q9UGI9). The experiment is described as follows: AMP-dependent Kinase enzyme assay. An in vitro enzyme assay that detects ADP turnover that is directly proportional to AMPK activity. This uses naive AMPK that is activated during the assay with MK-8722. The class given is functional. The note with it: 30 µM.

The target in experiment [4] is Sialic acid-binding Ig-like lectin 9 (Homo sapiens) (UniProt Q9Y336). The experiment is described as follows: Hs-Siglec9 ALPHAscreen SOP 20170721. The following applies: 10 µM. In general terms: In Alpha technology, singlet oxygen from a donor bead excites a nearby acceptor bead.
Sequence of Sialic acid-binding Ig-like lectin 9 (Homo sapiens) (Q9Y336 whole entry): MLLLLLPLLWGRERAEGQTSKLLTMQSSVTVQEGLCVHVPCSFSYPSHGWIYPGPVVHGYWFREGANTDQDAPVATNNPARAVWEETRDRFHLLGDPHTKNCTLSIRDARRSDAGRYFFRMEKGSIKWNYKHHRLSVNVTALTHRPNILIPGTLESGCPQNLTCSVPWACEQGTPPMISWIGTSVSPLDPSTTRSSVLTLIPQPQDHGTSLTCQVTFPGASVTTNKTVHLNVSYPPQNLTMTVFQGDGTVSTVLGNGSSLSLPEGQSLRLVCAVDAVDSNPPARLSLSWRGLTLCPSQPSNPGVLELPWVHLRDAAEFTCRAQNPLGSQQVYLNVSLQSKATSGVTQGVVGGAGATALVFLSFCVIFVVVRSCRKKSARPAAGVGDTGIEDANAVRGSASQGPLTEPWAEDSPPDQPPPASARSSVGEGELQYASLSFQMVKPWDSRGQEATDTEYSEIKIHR
In the next experiment the test system is Trypanosoma cruzi. The experiment is described as follows: Trypanosoma cruzi phosphomannomutase and mannose-1-phosphate guanylyltransferase assay. The note with it: 10 µM. The class given is functional.
In experiment [5] the target is T2, Arginase-2, mitochondrial (Homo sapiens) (UniProt P78540).
T2 sequence (whole entry): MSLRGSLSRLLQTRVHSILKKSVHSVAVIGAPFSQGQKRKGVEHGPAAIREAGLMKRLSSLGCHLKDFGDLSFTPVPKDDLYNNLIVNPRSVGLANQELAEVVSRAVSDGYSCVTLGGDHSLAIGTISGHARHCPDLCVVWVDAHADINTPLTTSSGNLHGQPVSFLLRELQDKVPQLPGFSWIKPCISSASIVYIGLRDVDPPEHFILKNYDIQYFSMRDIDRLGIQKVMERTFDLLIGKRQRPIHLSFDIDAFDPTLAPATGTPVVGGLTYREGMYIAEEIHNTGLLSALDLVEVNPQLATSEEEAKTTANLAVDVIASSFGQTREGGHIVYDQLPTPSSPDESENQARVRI
The experiment is described as follows: in vitro enzyme assay to detect the production of urea directly proportional to the activity of Arginase II. Also: in the data most compounds retested in dose-response had high values. The class given is functional. The following applies: 33.3 µM.

Experiment [6] concerns the target T3, Proteasome subunit beta (Trypanosoma cruzi) (UniProt O96673).
T3 sequence (whole entry): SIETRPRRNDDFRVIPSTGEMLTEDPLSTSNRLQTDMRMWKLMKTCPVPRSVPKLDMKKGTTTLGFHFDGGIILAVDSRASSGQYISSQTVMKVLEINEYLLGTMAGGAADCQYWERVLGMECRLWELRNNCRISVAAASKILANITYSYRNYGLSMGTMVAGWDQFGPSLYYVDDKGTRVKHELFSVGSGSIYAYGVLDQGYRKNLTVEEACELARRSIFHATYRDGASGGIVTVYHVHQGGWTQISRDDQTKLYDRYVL
The experiment is described as follows: Trypanosoma cruzi proteasome chymotrypsin-like activity (TcProtChymo) assay. Also: in the data most compounds retested in dose-response had high values. The following applies: 9.37 µM. It is filed as functional.

For a further experiment, the species on record is Homo sapiens. The experiment is described as follows: To identify inhibition of the IFN signalling (Jak-Stat) pathway via expression of an eGFP reporter gene under the control of an IFN-stimulated response element (ISRE) containing MxA promoter. The class given is functional. The note with it: 30 µM. (In general: In a reporter assay the amount or activity of a reporter protein is the signal.)

The target of experiment [7] is T4, Tyrosyl-tRNA synthetase, putative (Trypanosoma cruzi (strain CL Brener)) (UniProt Q4DSP6).
T4 sequence (whole entry): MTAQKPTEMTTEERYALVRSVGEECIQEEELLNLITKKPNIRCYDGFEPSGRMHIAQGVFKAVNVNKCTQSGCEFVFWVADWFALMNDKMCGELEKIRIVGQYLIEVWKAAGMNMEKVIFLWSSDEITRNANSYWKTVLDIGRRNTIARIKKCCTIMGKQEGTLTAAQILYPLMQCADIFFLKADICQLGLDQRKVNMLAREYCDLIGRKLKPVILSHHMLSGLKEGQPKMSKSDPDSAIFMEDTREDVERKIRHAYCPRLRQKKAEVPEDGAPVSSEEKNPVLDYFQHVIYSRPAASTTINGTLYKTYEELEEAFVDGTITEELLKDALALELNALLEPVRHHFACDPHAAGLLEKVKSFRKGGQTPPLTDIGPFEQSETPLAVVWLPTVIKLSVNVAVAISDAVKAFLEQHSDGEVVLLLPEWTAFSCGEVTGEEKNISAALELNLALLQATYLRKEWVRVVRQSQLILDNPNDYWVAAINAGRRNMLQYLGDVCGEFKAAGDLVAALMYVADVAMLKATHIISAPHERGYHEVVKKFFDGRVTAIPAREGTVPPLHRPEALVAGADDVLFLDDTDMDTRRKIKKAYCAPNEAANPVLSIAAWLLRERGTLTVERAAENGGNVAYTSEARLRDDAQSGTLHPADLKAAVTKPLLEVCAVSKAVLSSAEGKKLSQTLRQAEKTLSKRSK
The experiment is described as follows: Trypanosoma cruzi tyrosyl tRNA synthetase (TcYRS) _High Tyrosine SOP. Also: in the data most compounds retested in dose-response had high values. It is filed as functional. The note with it: 30 µM.

Experiment [8] addresses T4, Tyrosyl-tRNA synthetase, putative (Trypanosoma cruzi (strain CL Brener)). The experiment is described as follows: Trypanosoma cruzi tyrosyl tRNA synthetase (TcYRS) SOP. The class given is functional. The following applies: 30 µM.
For experiment [9], the target named is Chromo domain-containing protein 1 (Saccharomyces cerevisiae (strain ATCC 204508 / S288c) (Baker's yeast)) (UniProt P32657). The experiment is described as follows: ScCHD-1 Enzyme Inhibition Assay. Also: in the data most compounds retested in dose-response had high values. The class given is functional. The note with it: 30 µM.
Sequence of Chromo domain-containing protein 1 (Saccharomyces cerevisiae (strain ATCC 204508 / S288c) (Baker's yeast)) (P32657 whole entry, the tested form may be a part): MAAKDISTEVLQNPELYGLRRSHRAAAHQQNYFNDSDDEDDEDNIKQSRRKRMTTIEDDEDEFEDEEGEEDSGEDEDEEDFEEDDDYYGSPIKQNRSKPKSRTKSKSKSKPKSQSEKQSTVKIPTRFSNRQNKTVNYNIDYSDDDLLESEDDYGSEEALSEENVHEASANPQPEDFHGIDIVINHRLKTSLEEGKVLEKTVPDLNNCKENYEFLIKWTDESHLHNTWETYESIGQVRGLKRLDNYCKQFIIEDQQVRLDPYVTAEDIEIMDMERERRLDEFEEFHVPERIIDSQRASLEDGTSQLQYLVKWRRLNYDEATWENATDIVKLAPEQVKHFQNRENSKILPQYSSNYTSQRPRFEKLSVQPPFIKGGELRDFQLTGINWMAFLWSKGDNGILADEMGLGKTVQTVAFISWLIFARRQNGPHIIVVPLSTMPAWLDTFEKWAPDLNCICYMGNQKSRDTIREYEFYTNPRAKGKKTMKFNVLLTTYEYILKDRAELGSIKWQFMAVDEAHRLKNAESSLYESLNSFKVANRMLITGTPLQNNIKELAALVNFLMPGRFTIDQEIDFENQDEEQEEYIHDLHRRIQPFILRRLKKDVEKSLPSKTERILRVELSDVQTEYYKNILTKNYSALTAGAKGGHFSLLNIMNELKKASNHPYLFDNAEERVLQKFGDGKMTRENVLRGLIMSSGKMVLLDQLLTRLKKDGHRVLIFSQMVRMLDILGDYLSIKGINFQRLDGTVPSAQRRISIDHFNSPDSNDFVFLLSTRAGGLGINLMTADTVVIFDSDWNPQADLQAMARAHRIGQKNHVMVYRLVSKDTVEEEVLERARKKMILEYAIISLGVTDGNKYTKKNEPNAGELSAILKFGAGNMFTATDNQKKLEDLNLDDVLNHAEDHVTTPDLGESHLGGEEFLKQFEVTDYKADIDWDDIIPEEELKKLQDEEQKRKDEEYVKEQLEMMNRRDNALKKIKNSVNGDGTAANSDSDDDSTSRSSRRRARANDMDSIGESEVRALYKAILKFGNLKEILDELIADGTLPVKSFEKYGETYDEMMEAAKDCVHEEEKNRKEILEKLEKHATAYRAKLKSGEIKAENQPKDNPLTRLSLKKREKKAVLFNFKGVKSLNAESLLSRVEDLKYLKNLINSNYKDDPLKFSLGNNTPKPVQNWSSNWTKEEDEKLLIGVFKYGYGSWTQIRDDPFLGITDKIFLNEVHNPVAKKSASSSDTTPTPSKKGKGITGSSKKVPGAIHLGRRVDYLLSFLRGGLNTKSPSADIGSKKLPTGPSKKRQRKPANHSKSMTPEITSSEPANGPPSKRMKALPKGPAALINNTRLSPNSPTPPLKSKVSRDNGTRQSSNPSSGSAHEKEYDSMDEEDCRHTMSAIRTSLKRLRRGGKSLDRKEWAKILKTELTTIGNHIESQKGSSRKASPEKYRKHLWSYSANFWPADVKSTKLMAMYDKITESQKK

On to `O=C(c1nc(COc2ccc3c(c2)OCO3)no1)N1CCCC1`, for which the Percent Effect in [1] was -2.38%; in experiment [2], 1.33%; in experiment [3], -0.332%; in experiment [4], 4.46%; with Trypanosoma cruzi it was -6.88%; in experiment [5], -12.5%. Also, the Percent Effect in [6] is 9.98%; in the experiment listed under Homo sapiens, 3.63%; in experiment [7], 3.17%; in experiment [8], 5.13%; in [9] it was -8.92%.
`Fc1ccc2c(c1)C(NCc1nnc3n1CCCCC3)CCCO2` (stereo not given): the Percent Effect in [1] is -2.96%; in experiment [2], 8.11%; in experiment [3] it was -2.29%; in experiment [4], 19.3%; in the experiment on Trypanosoma cruzi, 7.92%; in experiment [5], 23.1%. The Percent Effect was -1.12% in experiment [6]; 0.659% in the experiment filed under Homo sapiens; 2.15% in experiment [7]; 8.64% in [8]; -12.5% in [9].
As for `COc1cc(CN2CCN(c3cccc(OC)c3)C(=O)C2)cc(OC)c1`, the Percent Effect in experiment [1] is -1.99%; in experiment [2], 1.39%; in experiment [3], -1.82%; in experiment [4], -5.46%; in the experiment with Trypanosoma cruzi, -5.34%; in experiment [5], -4.42%. Moreover, the Percent Effect in experiment [6] is 10.9%; in the experiment filed under Homo sapiens, -15.2%; in experiment [7] it was 2.1%; in [8] it was 2.56%; in experiment [9] it was -2.05%.
Turning to `Cn1cnnc1C1CCCN(C(=O)c2cnc3ccccc3n2)C1` (stereo not given), the Percent Effect is -5.29% in experiment [1]; -18.2% in experiment [2]; 6.07% in experiment [3]; 1.12% in experiment [4]; 0.49% with Trypanosoma cruzi; -1.47% in [5]. In addition, the Percent Effect in [6] is 5.58%; in the experiment filed under Homo sapiens it was 17.6%; in experiment [7], 7.62%; in [8] it was 11.8%; in experiment [9] it was -15.4%.
For the compound `COc1ccc(Cl)cc1C(=O)N1CCCC(n2nc(C)nc2C)C1` (stereo not given), the Percent Effect in experiment [1] was -3.26%; in experiment [2], 0%; in experiment [3] it was 9.49%; in experiment [4], -8.91%; in the experiment with Trypanosoma cruzi it was -6.33%; in experiment [5], -3.8%. In addition, the Percent Effect in [6] was -4.5%; in the experiment listed under Homo sapiens, 16.6%; in experiment [7] it was -2.46%; in experiment [8] it was -3.8%; in experiment [9], 2.53%.
For `Cc1ccc(CN2C[C@@H]3COC[C@@H](NS(C)(=O)=O)[C@@H]3C2)o1`, the Percent Effect in experiment [1] is -1.26%; in experiment [2], 2.67%; in experiment [3], -0.569%; in experiment [4] it was -2.48%; with Trypanosoma cruzi it was 8.69%; in experiment [5], -54.7%. Further, the Percent Effect in experiment [6] was 12.5%; in the experiment filed under Homo sapiens it was -3.72%; in experiment [7], 1.04%; in experiment [8], 17.5%; in [9] it was -8.24%.
With `Fc1ccc(CN2CC[C@H]3O[C@@H](COCC4CCOCC4)CC[C@H]32)cc1`, the Percent Effect in [1] was -5.06%; in [2], 5.33%; in [3] it was 10.6%; in [4], -6.01%; with Trypanosoma cruzi, -7.48%; in experiment [5], -0.233%. The Percent Effect is 3.08% in experiment [6]; 17.6% in the experiment listed under Homo sapiens; -1.06% in experiment [7]; -1.28% in experiment [8]; -7.73% in experiment [9].
As to `Cc1nn(C)c(C)c1C1CCCN1C(=O)c1ccc(NC2CC2)nc1` (stereo not given), the Percent Effect in experiment [1] was -1.33%; in experiment [2], 16.2%; in experiment [3], -3.14%; in [4], 10.9%; in the experiment on Trypanosoma cruzi, 0.464%; in experiment [5], -4.25%. For the same compound, the Percent Effect in [6] was 5.92%; in the experiment filed under Homo sapiens, 22.6%; in [7] it was 7.92%; in experiment [8] it was 18.3%; in experiment [9] it was -2.71%.
For `CN(C)C(=O)N1CCc2c(nnn2C)C1COCc1ccccc1` (stereo not given), the Percent Effect is -4.49% in experiment [1]; 21.3% in experiment [2]; -8.1% in experiment [3]; -0.726% in experiment [4]; 5.21% with Trypanosoma cruzi; -42.1% in [5]. Moreover, the Percent Effect in experiment [6] is 13.7%; in the experiment filed under Homo sapiens, -0.202%; in experiment [7], 7.29%; in experiment [8], 27.5%; in experiment [9] it was -6.92%.
With `Cc1c[nH]cc1C(=O)N1CCN(Cc2nc(C(C)C)no2)CC1`, the Percent Effect in [1] was -5.12%; in [2], 8.11%; in [3], -5.14%; in experiment [4] it was 9.52%; with Trypanosoma cruzi it was -3.81%; in experiment [5], -2.77%. For the same compound, the Percent Effect was -3.05% in experiment [6]; 17.2% in the experiment listed under Homo sapiens; 2.97% in experiment [7]; 11% in experiment [8]; 1.56% in experiment [9].
